Assay outcomes from PubChem.
Shown are actives, neighbours in structure and some others; about 1.5% of the full set was active somewhere.
E coli Lon inh – inhibitors of E. coli Lon protease | purified E. coli Lon protease, fluorescence polarization | P0A9M0 | inhibition, % at 7.94 µM | hit rate 0.42% among 360,000; in the data active = inhibition above about 13%, passing the limit was not always enough
MCL1 BIM primary – disrupts human MCL1 binding to BIM-BH3 peptide | Q07820 | GST-MCL1 / FITC-Bim-BH3 fluorescence polarization | inhibition, % at 10.9 µM | hit rate 0.68% among 320,000 | AID 2057;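 active = inhibition above the mean inhibition of all tested compounds plus 3 SD, set per campaign, cut at about 40% in these data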;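 note: higher means more loss of mP so more displacement of Bim peptide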
Target sequence (Q07820 whole entry, looked up): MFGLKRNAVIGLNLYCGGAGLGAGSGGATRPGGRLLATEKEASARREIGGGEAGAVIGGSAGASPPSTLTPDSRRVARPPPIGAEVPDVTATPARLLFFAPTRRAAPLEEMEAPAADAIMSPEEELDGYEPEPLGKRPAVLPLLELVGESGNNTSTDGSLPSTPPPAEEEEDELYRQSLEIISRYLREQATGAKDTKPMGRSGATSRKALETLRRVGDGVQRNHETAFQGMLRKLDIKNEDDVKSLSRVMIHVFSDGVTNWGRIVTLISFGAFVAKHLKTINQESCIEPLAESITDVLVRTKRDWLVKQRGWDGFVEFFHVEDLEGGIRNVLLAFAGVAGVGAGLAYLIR
MEX-5 binding – C. elegans MEX-5 TCR-2 RNA binding activity. AID 1832. hit rate 0.38% among 300,000. Q9XUB2. MEX-5/FITC-TCR2 RNA binding, fluorescence polarization; hits give low values. activity score (negative = inhibition of binding), % at 10 µM;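 active = inhibition past about -25% in most replicates, and total fluorescence under double the plate's negative control median, limit read from the data; inconclusive = replicates evenly split on the limit, or fluorescence at least double controls; inactive = too little inhibition in most replicates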
GLD-1 TGE inh – GLD-1-TGE RNA interaction inhibition (C. elegans). Q17339. purified GLD-1 + fluorescein TGE RNA, fluorescence polarization. inhibition, % at 5.96 µM. hit rate 0.44% among 320,000;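 active = percent inhibition above a per-plate cutoff, the plate mean of test compounds plus 3 SD, cut at about 30% in these data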
EBV gp42 inh – blocks Epstein-Barr virus glycoprotein 42 binding. Q1HVG2. Fluorescence polarization binding assay, mP read-out. inhibition, % (tested at 21.74 µM). hit rate 0.42% among 220,000. AID 1085; in the data active = inhibition above about 50%
Target sequence (Q1HVG2 whole entry, looked up): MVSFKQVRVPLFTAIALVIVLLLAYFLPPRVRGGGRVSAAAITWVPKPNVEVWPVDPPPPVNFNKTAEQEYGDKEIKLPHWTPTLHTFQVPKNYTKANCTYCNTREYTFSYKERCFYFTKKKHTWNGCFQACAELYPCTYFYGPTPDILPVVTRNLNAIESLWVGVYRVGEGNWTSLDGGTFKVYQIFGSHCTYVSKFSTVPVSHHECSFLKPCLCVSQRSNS
BCLXL inh – blocks human Bcl-xL binding to Bim BH3 peptide | GST-Bcl-xL / FITC-Bim BH3 peptide fluorescence polarization | inhibition, % at 10.9 µM | hit rate 0.7% among 320,000;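 active = inhibition above the mean of all tested compounds plus 3 SD, cutoff set per campaign, cut at about 30% in these data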;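 note: inhibitors lower millipolarization by displacing the labeled peptide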
Bcl-xL conf – counter-screen for MCL1 inhibitors: confirmation of human Bcl-xL inhibitors. shares compounds with MCL1 BIM primary. AID 2166. hit rate 54% among 1,700. inhibition, % at 10.9 µM. GST-Bcl-xL / FITC-Bim BH3 peptide FP binding;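 active = inhibition above a cutoff equal to the mean inhibition of all tested compounds plus 3 SD, cut at about 30% in these data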
MCL1 inh confirm – confirmation of human MCL1 and BIM-BH3 interaction inhibitors | shares compounds with MCL1 BIM primary | hit rate 61% among 1,700 | GST-MCL1 / FITC-Bim-BH3 fluorescence polarization | AID 2168 | inhibition, % at 10.9 µM;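 active = inhibition above the average of all tested compounds plus 3 SD, cut at about 40% in these data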
GLD-1 TGE cf – confirmation of C. elegans GLD-1 TGE RNA binding inhibitors; AID 2459; inhibition, % at 5.96 µM; GLD-1/FL-TGE RNA fluorescence polarization, biochemical; hit rate 10% among 550; shares compounds with GLD-1 TGE inh;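 active = average inhibition across triplicates above the hit cutoff set in the primary screen, cut at about 32% in these data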
E coli Lon conf – E. coli Lon inhibition confirmation; hit rate 31% among 1,400; inhibition, % at 7.94 µM; purified E. coli Lon, fluorescence polarization; AID 602230; shares compounds with E coli Lon inh; in the data active = inhibition above about 16%
Numbers stand for hits; . = inactive; ? = inconclusive; / = not tested or not shown; + = active, no number.

SMILES | E coli Lon inh | MCL1 BIM primary | MEX-5 binding | GLD-1 TGE inh | EBV gp42 inh | BCLXL inh | Bcl-xL conf | MCL1 inh confirm | E coli Lon conf | others
Cc1ccc(Cc2c(-c3ccc(F)cc3)nc3c(Cl)cc(C(F)(F)F)cn23)cc1 | . | / | / | / | / | / | / | / | /
CCOC(=O)CNc1ccc2c(c1)OCO2 | 65 | 176 | . | 84 | . | 154 | . | . | .
C(=C\c1ccccn1)/c1ccccn1 | . | . | . | . | . | . | / | / | /
Cn1c(=O)c(Nc2ccc(O)cc2)c2c3c(cccc31)C(=O)c1ccccc1-2 | + | + | . | 155 | 127 | 164 | 163 | + | 121
Cc1cccn2c(=O)c3cc(C(=O)NC(C)C)c(=N)n(Cc4ccncc4)c3nc12 | . | . | . | . | . | . | / | / | /
COc1ccc(NC(=O)/C=C/c2ccc(Br)o2)cn1 | . | . | . | . | . | . | / | / | /
O=C1CCN2C=Nc3cccc4ccc1c2c34 | + | + | ? | 169 | 137 | + | 192 | + | +
O=C(COC(=O)c1cc(-c2cccc3ccccc23)nc2ccccc12)NC1CCS(=O)(=O)C1 (configuration not stated) | 178 | 185 | . | 97 | . | 152 | 63 | 80 | .
O=C(N/N=C/c1coc2ccc(Cl)cc2c1=O)c1ccc(O)cc1 | . | / | . | / | / | / | / | / | /
COc1ccc2c(Cl)c(C(=O)N/N=C/c3ccc4c(c3)OCO4)sc2c1 | . | . | . | . | . | . | / | / | /
O=Cc1ccc2noc(-c3ccc(F)cc3)c2c1 | 20 | 106 | ? | 103 | 151 | 101 | 123 | 163 | 110
CC1CC=C2C(C#N)=C(N)C(C#N)(C#N)C(c3cccs3)C2C1 (configuration not stated) | 42 | 96 | -31 | 70 | 52 | 92 | 52 | 68 | 16
Cc1ccccc1-c1nc2sc(C)c(C)c2c(=O)o1 | . | . | . | . | / | . | / | / | /
O=C(O)c1ccccc1C1=Nc2ccc(O)cc2Oc2cc(O)ccc21 | 78 | 196 | ? | 135 | 84 | 167 | 142 | 178 | 97
FC(F)(F)c1ccc(C2Nc3cccc4cccc(c34)N2)cc1 | . | / | / | / | . | / | / | / | /
COc1ccc(C(=O)NCc2cnn(C)c2C)cc1OC1CCN(C(C)C)CC1 | . | . | . | . | / | . | / | / | /
N=C1CCC(=N)c2c1c(O)c1ccccc1c2O | 29 | 150 | . | 107 | 69 | 125 | 119 | 144 | 44
Cc1oc2c(cc(NS(=O)(=O)c3ccc(F)cc3)c3ccccc32)c1C(=O)O | . | . | . | . | / | . | / | / | /
COc1ccc(CNC(=O)c2ccc(S(=O)(=O)NCc3ccco3)cc2)cc1 | . | . | / | . | / | . | / | / | /
COc1ccc(NC(=O)Nc2ccc([N+](=O)[O-])cc2)cn1 | 20 | 71 | . | 46 | / | 68 | 38 | 53 | .
Cc1ccn(CC(=O)NC2CC(C)(C)Cc3c2cnn3-c2ccc(F)cc2)n1 (configuration not stated) | . | . | . | . | / | . | / | / | /
c1ccc2c(c1)CCCN2Cc1nnnn1CC1CCCO1 (configuration not stated) | 73 | 196 | . | 107 | 71 | 162 | 102 | 124 | 35
CC(C)Cc1cc(C(=O)O)n[nH]1 | . | . | . | . | . | . | / | / | /
CC(C)(C)c1ccc(C(=O)NCC(=O)NCC(C)(C)N2CCOCC2)cc1 | . | / | / | / | / | / | / | / | /
COCC1OC(OC(C)C(O)c2cnc3nc(N)[nH]c(=O)c3n2)C(O)C(OC)C1O (configuration not stated) | . | / | / | / | / | / | / | / | /
SMILES | E coli Lon inh | MCL1 BIM primary | MEX-5 binding | GLD-1 TGE inh | EBV gp42 inh | BCLXL inh | Bcl-xL conf | MCL1 inh confirm | E coli Lon conf | others
O=C(CN1C(=O)S/C(=C\c2ccccc2)C1=O)NNC(=O)c1ccccc1O | . | . | . | . | . | . | / | / | /
N#Cc1cccc(NC(=O)CSc2ccc3c4c(cccc24)C(=O)c2ccccc2-3)c1 | 22 | 75 | . | 61 | 107 | 73 | 185 | 183 | 94
Cc1cc(C)n(CCNS(=O)(=O)c2ccc(C)c(C)c2)n1 | . | . | . | . | / | . | / | / | /
CCOc1cc(/C=C2\CCCc3c2nc2ccccc2c3C(=O)O)ccc1OC | 115 | 166 | . | 145 | / | 143 | . | . | 66
Cc1cc2ncn(-c3ncccc3[N+](=O)[O-])c2cc1C | 25 | 102 | . | 80 | / | 85 | . | . | .
N#Cc1ccc(Oc2cccc3cccnc23)c([N+](=O)[O-])c1 | 101 | 177 | . | 125 | / | 150 | 33 | 51 | .
O=C(OC(C(=O)Nc1ccc(Cl)cc1C(F)(F)F)c1ccccc1)C1=COCCO1 (configuration not stated) | . | . | / | . | . | . | / | / | /
Clc1cccc(C2Nc3cccc4cccc(c34)N2)c1Cl | . | . | . | . | / | . | / | / | /
O=Cc1c(N2CCN(CCO)CC2)nc2ccccn2c1=O | 41 | 69 | . | 41 | / | 60 | 54 | 77 | . | GLD-1 TGE cf=.
O=[N+]([O-])c1cc(CN2CCCC2)ccc1Sc1ccc(Cl)cc1 | . | . | . | . | . | . | / | / | /
Nc1ccc2nc(-c3ccccc3)cnc2c1 | 34 | 119 | . | 81 | / | 99 | 121 | 142 | 107
Cc1ccc(CNC(=O)c2ccc(F)c(S(=O)(=O)N3CCOCC3)c2)cc1 | . | / | / | / | / | / | / | / | /
COc1ccc2c(c1)c1nc3ccccc3nc1n2Cc1ccc(OC)c(OC)c1 | 97 | 55 | -26 | 52 | 59 | 50 | 60 | 62 | .
CCN(C(=O)COC(=O)c1cc(-c2cccc3ccccc23)nc2ccccc12)C1CCS(=O)(=O)C1 (configuration not stated) | 40 | 98 | / | 39 | . | 91 | 50 | 73 | 18 | GLD-1 TGE cf=.
O=C(NCc1cccnc1)c1ccc2sc([C@@H]3O[C@H](CO)[C@H](O)[C@H](O)[C@H]3O)nc2c1 | . | / | / | / | / | / | / | / | /
COCC1CCN(Cc2c(C(=O)N3CCN(C4CCCCC4)CC3)nc3ccccn23)C1 (configuration not stated) | 26 | 57 | . | . | / | 52 | . | . | .
